hNpr1 antagonist = Natriuretic polypeptide receptor (hNpr1) antagonism - Primary qHTS; HEK293 hNpr1 GloSensor cGMP, ANP-stimulated luminescence; AID 1347048, 2019; 1.6% of 76,000 active; Potency, µM (top dose mostly 46.3 µM), without a hit: top-dose activity change, negative = inhibition, most hits filed as inhibitors; Atrial natriuretic peptide receptor 1 (Homo sapiens), P16066; calls by dose curve; note: nearly all actives have a fitted effect of over 60% in size
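Compound pre-incubated 30 min at room temperature on GloSensor-loaded HEK293 cells stably carrying hNpr1 and the pGS-40F cGMP biosensor. Stimulation uses hNppA at 0.1 nM final; luminescence is taken at baseline and 20 min post-agonist.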
NIH3T3 tox = Cytotoxic Profiling in NIH 3T3 Cell Line of Diverse Libraries Using Quantitative High-Throughput Screening; NIH 3T3 viability, CellTiter-Glo ATP luminescence, 48-72 h; Potency, µM (doses to about 96.7 µM), inactives show top-dose activity change, negative = cytotoxicity, most hits filed as inhibitors; 4.3% of 94,000 active; AID 1345082, 2018; note: nearly all actives have a fitted effect of over 55% in size
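NIH 3T3 cells at 400 cells/well received 23 nL of compound by pintool and were incubated 48 or 72 h at 37 °C. Viability was read as ATP-coupled CellTiter-Glo luminescence.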
HEK293 tox = Cytotoxic Profiling in HEK 293 Cell Line of Diverse Libraries Using Quantitative High-Throughput Screening | HEK 293 viability, ATP luminescence (CellTiter-Glo), 48-72 h | Potency, µM (highest dose often 115 µM), for the others: top-dose activity change, negative = cytotoxicity, hits mostly inhibitors | 6.6% of 94,000 active | AID 1345083, 2018; note: nearly all actives have a fitted effect of over 60% in size
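Cells seeded first (HEK 293, 250 cells/well), then compound added by pintool. Incubation ran 48 or 72 hr at 37 degree Celsius. CellTiter-Glo was added and luminescence imaged after 10 min at room temperature.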
Luciferase inh = Firefly luciferase inhibition profiling of diverse chemical library using quantitative high-throughput screening | Luciferin 4-monooxygenase (Photinus pyralis), P08659 | purified P. pyralis luciferase, luminescence, biochemical | Potency, µM (highest dose often 115 µM), usual class: inhibitors | 2.5% of 76,000 active; note: nearly all actives have a fitted effect of over 65% in size
Target sequence (P08659 whole entry, looked up): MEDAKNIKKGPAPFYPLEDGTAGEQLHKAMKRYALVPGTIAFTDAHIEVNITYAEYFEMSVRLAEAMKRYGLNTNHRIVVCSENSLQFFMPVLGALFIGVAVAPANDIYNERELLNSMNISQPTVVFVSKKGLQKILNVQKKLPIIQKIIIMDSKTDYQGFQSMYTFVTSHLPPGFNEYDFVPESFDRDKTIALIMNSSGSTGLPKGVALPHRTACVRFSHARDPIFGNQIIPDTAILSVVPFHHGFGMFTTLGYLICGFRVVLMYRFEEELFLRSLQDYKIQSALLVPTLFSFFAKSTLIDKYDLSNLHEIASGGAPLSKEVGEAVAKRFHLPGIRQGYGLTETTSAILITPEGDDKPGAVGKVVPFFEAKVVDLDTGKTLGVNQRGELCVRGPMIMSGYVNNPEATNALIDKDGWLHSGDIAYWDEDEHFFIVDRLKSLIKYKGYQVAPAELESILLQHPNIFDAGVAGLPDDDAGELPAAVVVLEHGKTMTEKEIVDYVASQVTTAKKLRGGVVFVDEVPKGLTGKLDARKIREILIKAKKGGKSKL
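Luminescence read by CCD imager after adding enzyme (10nM final) to wells holding compound, titrated in qHTS. Substrates 10uM each D-luciferin and ATP; buffer 50mM Tris acetate pH 7.5, 10mM Mg acetate, Tween-20, BSA.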
Numbers without * were called inactive; i = inactive; ? = inconclusive; / = not tested or not shown; [ ] = remark or other dose. This is a sample that favours compounds with a hit; in the whole collection about 11% have one here. Unless noted, calls come from the whole dose curve; as a rule, active = well fitted curve in the direction sought with a large enough effect; inconclusive = small, poorly fitted or top-dose-only effect, or another doubt; inactive = no such curve, though single readings can be large; an effect the other way counts as inactive or inconclusive. % is set by controls: 0 for no effect and ±100 for the full control effect; potency is the fitted concentration of half-maximal effect.

SMILES	hNpr1 antagonist	NIH3T3 tox	HEK293 tox	Luciferase inh
Cc1nn(-c2ccc(C(C)(C)C)cc2)c(C)c1[C@@H]1C=C[C@@H](NC(=O)CC2(CC(=O)O)CCCC2)C1	0%	?	-9%	i
COC1CCN(c2cc(-c3ccsc3)nc3c(C)noc23)CC1	-2%[70.6 µM]	?	79µM*	i
Cc1cc(C)c(CNC(=O)c2nc(-c3ccc(CO)cc3)cc3c2ccn3C(C)C)c(=O)[nH]1	4%	?	79µM*	i
CN(Cc1cnc2ccccn12)C(=O)c1cc(COc2ccc(F)cc2F)on1	?	?	?	i
Cc1cc(C(=O)N(CCC(=O)NCCC(C)C)CCC(C)C)c(C)o1	-16%	?	32µM*	i
O=C(c1ccco1)N1CCC(n2cc(-c3nc(-c4ccccc4)no3)nn2)CC1	-2%	?	?	i
Cc1ccc(C(=O)N2CCCC(c3nn(-c4ccccn4)c(=O)[nH]3)C2)cc1 (stereo unspecified)	/	0%	4%	/
Cc1ccc(C(=O)N(C)Cc2cccc(C(F)(F)F)c2)cc1	-10%[70.6 µM]	?	100µM*	i
COCCCNC(=O)N1CCC(n2c(C)cnc2C2CCOCC2)CC1	/	i	-2%	/
CO[C@H]1CN(C2CCN(C(=O)Cn3cc(C)cn3)CC2)[C@H]1c1cccnc1	/	-4%	i	/
CC(=O)N1CCN(C(=O)c2cc(-c3ccccc3F)nc3c2cnn3C)CC1	/	-18%	1%	/
CCCCn1c(=O)c(C(=O)N2CCN(C(=O)COC)CC2)nc2cccnc21	/	-4%	4%	/
Cc1cc(C(=O)NC2CC2)c2c(C3CCNC3)noc2n1 (stereo unspecified)	/	i	i	/
Cc1nn2c(c1-c1ccccc1[S+](C)(=O)[O-])N(Cc1ccccc1F)CCC2	-8%[70.6 µM]	32µM*	?	i
O=C(NCCc1ccccc1)Nc1cccc(-c2ccc(N3CCCCC3)nn2)c1	8.9µM*	-27%	?	0.25µM*
COc1ccc(C2Cn3nnc(C(=O)NCc4cc(OC)ccc4OC)c3CO2)cc1 (stereo unspecified)	-1%	-21%	?	i
CC1(c2ccccc2)N(Cc2cccnc2)C(=O)OC12CCN(C(=O)c1ccc(F)cc1)CC2 (stereo unspecified)	0%	?	i	i
O=C(NCCc1cccnc1)c1ccc(-c2nnc3ccc(NC(=O)C4CCC4)cn23)cc1	-1%	35µM*	?	i
Cc1ccc(C)c(OCC(=O)c2ccc3c(c2)N(C(C)C(=O)NCC2CCCO2)C(=O)CO3)c1 (stereo unspecified)	6%	-22%	45µM*	i
CC(C)(C)c1cccc(CN2CCC3(CCNCC3)C2)c1O	5%	22µM*	22µM*	i
CN(CC(O)COc1cccc(CNCCc2ccc(F)cc2)c1)C1CCCCC1 (stereo unspecified)	-9%	?	18µM*	i
CCOC(=O)[C@H]1[C@@H](O)C(=O)N(Cc2ccccc2)C12CCN(C(=O)C1CCCCC1)CC2	/	?	-2%	/
O=C(NCC1CCN(c2cc(-c3ccc(Cl)cc3)[nH]n2)CC1)c1cc(C2CC2)[nH]n1	?	35µM*	?	?
O=C(NCCc1ccccc1F)c1ccc2nnc(C3CC3)n2c1	/	-27%[138 µM]	?	/
O=C(NCc1ccncc1)c1nc2c(o1)CCN(Cc1nccs1)CC2	-16%[70.6 µM]	-22%[138 µM]	?	i
SMILES	hNpr1 antagonist	NIH3T3 tox	HEK293 tox	Luciferase inh
CCOC(=O)C1CCN(C(=O)c2ccc3oc(-c4ccncc4)nc3c2)CC1	/	-23%[138 µM]	-23%[172 µM]	/
CC1=C[C@@H](CNC(=O)C2CCCCC2)[C@H](C(C)C)C[C@H]1Cc1nc2ccccc2n1C	?	32µM*	32µM*	i
Cc1ccccc1NC(=O)c1cnc2c(c1)N(C(=O)Cc1ccc(C(C)C)cc1)CCC2	?	89µM*	100µM*	i
Cc1noc(C)c1Cc1ccc(C(=O)N2CCC3(CC2)CC(Cc2ccc(F)cc2)CCO3)o1 (stereo unspecified)	/	?	28µM*	/
COc1cccc(CCC(=O)N2CCC(c3nc(C4CCOCC4)no3)C2)c1 (stereo unspecified)	-1%	-26%	?	i
Cc1ccc(Nc2ccnc(N3CCCN([S+](=O)([O-])c4cccs4)C3)n2)cc1	/	?	25µM*	/
CCOc1ccc(C(=O)NCCn2cccc2-c2nc(-c3ccccc3)no2)cc1OCC	-3%	-11%	?	i
COc1cccc([S+](=O)([O-])N2CCC3(CC(c4cccc(C(F)(F)F)c4)=NO3)C2)c1 (stereo unspecified)	/	-24%	-28%	/
CC(=O)NC1(C)CN(Cc2ccc(-c3cccc(F)c3)s2)C1	-2%[70.6 µM]	?	?	?
O=C(NCc1ccccc1F)C1CCCN(Cc2cccc(-c3cccs3)c2)C1 (stereo unspecified)	/	40µM*	45µM*	/
O=c1cc(N2CCOCC2)oc2c(NCc3ccc(F)cc3)nccc12	4%[70.6 µM]	25µM*	?	i
O=C(NC1CCCC1)C1CCCN(Cc2cccc(-c3cccs3)c2)C1 (stereo unspecified)	/	?	45µM*	/
CC(C)NC(=O)c1nc2cccnc2n(CCc2ccccc2)c1=O	/	?	20µM*	/
CC(=O)Nc1ccc(CN2CC(Oc3ccc(F)c(F)c3)C2)cc1	/	-19%	-20%	/
CN1CCC(Cn2ccc3c(N4CCOCC4)nc(-c4cccc5[nH]ncc45)cc32)CC1	1%[70.6 µM]	45µM*	?	i
Cc1cnc(-c2ccccc2)n1CC1CCN(C(=O)C(C)c2ccccc2)CC1 (stereo unspecified)	-14%	-28%	?	i
COCCN1Cc2ccccc2N(CC(O)COc2ccccc2)CCC1=O (stereo unspecified)	/	-25%	?	/
Fc1ccc(-c2ccc3ncc(Nc4ccc5c(c4)OCO5)n3n2)cc1	-11%[70.6 µM]	?	79µM*	i
O=C(Nc1ccccc1)c1cnc2n1CCN(Cc1cccc(O)c1)CC2	-1%[70.6 µM]	?	?	?
CCN1C(=O)C2CC3(CCN(C(=O)Nc4ccccc4F)CC3)CN2C1=O (stereo unspecified)	/	-13%	3%	/
COc1cc(Cl)ccc1-c1cccc(CCOc2cnc3c(ccn3CC(=O)O)c2)c1	0%[70.6 µM]	?	?	i
CC(=O)NCc1nnc2n1C(C(=O)NCc1ccccc1Cl)CC2 (stereo unspecified)	/	?	-39%[172 µM]	/
COc1ccc(C(=O)N2CCCN(c3cc(-c4ccc(OC)cc4)[nH]n3)CC2)cc1	-21%	-27%	?	i
O=C(NCc1cccc(Cl)c1)C1CCN(C(=O)c2ncn3c2COC(c2ccc(F)cc2)C3)CC1 (stereo unspecified)	3%	1%	14%	25µM*

Screening results as filed in PubChem BioAssay.
